A short description of assay [1]: qHTS assay for small molecules that induce genotoxicity in human embryonic kidney cells expressing luciferase-tagged ATAD5 (AID 651632). Also: nearly all actives have a fitted effect of over 15% in size. Also: potency is read from the fitted curve at half-maximal effect. In outline: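 Increased luciferase signal from ATAD5-tagged reporter cells indicates DNA-damage-driven ATAD5 induction. HEK293T cells are treated for 16 hr at 37C before detection with Amplite.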
In general terms: qHTS replaces the single test concentration by a dilution series.

Assay [2] can be described thus: qHTS assay for small molecule agonists of the p53 signaling pathway - cell viability (AID 651633; calls by dose curve; also: nearly all actives have a fitted effect of over 30% in size; also: potency is read from the fitted curve at half-maximal effect). In outline:
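Viability counter-read: CellTiter-Glo luminescence (30 min, room temperature) in the same p53RE-bla plates. These plates had been exposed to compounds for 16 h at 37 C.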

A short description of assay [3]: qHTS assay for small molecules that induce genotoxicity in human embryonic kidney cells expressing luciferase-tagged ATAD5 - cell viability (AID 651634; calls by dose curve; also: nearly all actives have a fitted effect of over 25% in size; also: potency is read from the fitted curve at half-maximal effect). In short, it runs like this:
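Cytotoxicity counterscreen in HEK293T cells bearing an ATAD5-luciferase reporter: live-cell protease activity measured by CellTiter-Fluor fluorescence after 15.5 hr compound exposure.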

Assay [4] is described as follows: qHTS assay for small molecule disruptors of the mitochondrial membrane potential - cell viability (AID 720634; calls by dose curve; also: nearly all actives have a fitted effect of over 20% in size; also: potency is read from the fitted curve at half-maximal effect). In short, it runs like this: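 After overnight attachment at 37 C, HepG2 cells received compound or DMSO vehicle for 1 hr. Viability is then taken from ATP-driven luminescence following a 30 min room-temperature CellTiter-Glo step.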
Assay [5] in a line: qHTS assay to test for compound auto fluorescence at 590 nm (red) in HepG2 cells (AID 720674). In outline: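 1 hr compound incubation on HepG2 cells, 37 C, 5% CO2; plate read ex 540 nm / em 590 nm; intensities reported as Rose Bengal sodium equivalents.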
The nature of assay [6]: qHTS assay to test for compound auto fluorescence at 535 nm (green) in HepG2 cells (AID 720675).
Assay [7] is described as follows: qHTS assay to test for compound auto fluorescence at 460 nm (blue) in HEK293 cells (AID 720678). In short, it runs like this:
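HEK293, 2,000 cells/well, 10% dialyzed FBS; attach 4-5 hr 37C; pin compound or DMSO; o/n 37C/5% CO2; fluorescence 405/460 nm; triamterene-equivalent units.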

Assay [8] in a line: qHTS assay for small molecule disruptors of the mitochondrial membrane potential (AID 720635). Also: potency is read from the fitted curve at half-maximal effect. In short, it runs like this:
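Mitochondrial membrane potential tracked with Mito-MPS dye, red aggregates (ex 540/em 590 nm) against green monomers (ex 490/em 535 nm). Compound treatment 1 hr at 37C, dye 30 min in HepG2.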

Assay [9] can be described thus: qHTS assay to test for compound auto fluorescence at 590 nm (red) in HEK293 cells (AID 720679). In short, it runs like this: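 Intensity at 540nm excitation and 590nm emission is reported as Rose Bengal sodium-equivalent autofluorescence. Measurements followed overnight exposure (37C, 5% CO2) of HEK293 cells, 2,000 per well, to 23 nL compound.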

Where “and” joins values, the source holds several entries; their conditions need not be identical. Identical values can stand only once. Records with an inconclusive call do not appear. Calls of active or inactive are those of the source. Unless noted, calls follow the shape of the dose curve; as a rule, active = well fitted curve in the direction sought with a large enough effect in the repeat runs; inconclusive = weak or mixed curves; inactive = no such curve, though single readings can be large; an effect the other way counts as inactive or inconclusive.

For the compound `CN(C)CCC=C1c2ccccc2C(C)(C)c2ccccc21`, the Potency entry in [1], in assay [2], in [3], in [4], in assay [5] and in assay [6] was “inactive” in each case. The Potency result in assay [7] was “inactive”.

Consider `C/C(=C(\CCOC(=O)c1ccccc1)SS/C(CCOC(=O)c1ccccc1)=C(/C)N(C=O)Cc1cnc(C)nc1N)N(C=O)Cc1cnc(C)nc1N`, for which the Potency result in assay [1], in assay [2], in assay [3], in assay [4], in assay [8] and in [5] was “inactive” in each case. Also, the Potency result in assay [6], in assay [7] and in assay [9] was “inactive” in each case.

With `CC[C@H](C)[C@H]1O[C@]2(CC[C@@H]1C)C[C@@H]1C[C@@H](C/C=C(\C)[C@@H](O[C@H]3C[C@H](OC)[C@@H](O[C@H]4C[C@H](OC)[C@@H](O)[C@H](C)O4)[C@H](C)O3)[C@@H](C)/C=C/C=C3\CO[C@@H]4[C@H](O)C(C)=C[C@@H](C(=O)O1)[C@]34O)O2`, the Potency entry in [1], in assay [4], in assay [5], in [6], in assay [7] and in assay [9] was “inactive” throughout. Also, the results for the Potency in [2], in assay [3] and in assay [8] were 4.22 µM (active), 2.98 µM (active) and 7.5 µM (active), respectively.

As for `C/C1=C2N=C(/C=C3N=C(/C(C)=C4\[N-]C(C(CC(N)=O)C4(C)CCC(=O)NCC(C)OP(=O)([O-])OC4C(CO)OC(n5cnc6cc(C)c(C)cc65)C4O)C4(C)N=C1C(CCC(N)=O)C4(C)CC(N)=O)C(CCC(N)=O)C\3(C)C)C(CCC(N)=O)C/2(C)CC(N)=O.[CH3-].[Co+3]` (stereo unspecified), the Potency entry in [1], in assay [2], in assay [4], in [5], in assay [6] and in assay [7] was “inactive” each time. In assay [9], the Potency result was “inactive”. Besides, the Potency in [3] was 23.7 µM (active).

In the case of `CC(=O)O[C@]1(C(C)=O)CC[C@H]2[C@@H]3CCC4=CC(=O)CC[C@]4(C)[C@@]3(F)[C@@H](O)C[C@@]21C`, the Potency result in assay [1], in assay [2], in assay [3], in assay [4], in assay [8] and in assay [5] was “inactive” each time. Further, the Potency result in assay [6], in assay [7] and in assay [9] was “inactive” each time.

Take `CN1C(=O)CN2CCc3ccccc3C2c2cc(Cl)ccc21` (stereo unspecified): the Potency entry in assay [1], in assay [2], in [3], in assay [4], in assay [8] and in assay [5] was “inactive” each time. Besides, the Potency result in assay [6], in assay [7] and in assay [9] was “inactive” in each case.

Regarding `Cc1c(O)cc2c(c1C)O[C@](C)(CCC[C@H](C)CCC[C@H](C)CCCC(C)C)CC2`, the Potency entry in assay [1], in [2], in assay [3], in assay [4], in assay [8] and in assay [5] was “inactive” in each case. In addition, the Potency entry in [6], in assay [7] and in assay [9] was “inactive” throughout.

In the case of `CN[C@@H]1[C@H](O[C@H]2[C@H](O[C@H]3[C@H](O)[C@@H](O)[C@H](N=C(N)N)[C@@H](O)[C@@H]3N=C(N)N)O[C@@H](C)[C@]2(O)CO)O[C@@H](CO)[C@H](O)[C@H]1O`, the Potency entry in [1], in [2], in [3], in assay [4], in [5] and in assay [6] was “inactive” each time. Moreover, the Potency result in [7] and in assay [9] was “inactive” each time.

With `C=CC1=C(C)C2=CC3=NC(=C(CC(=O)[O-])C4=NC(=C(C)C4=C([O-])[O-])C=c4[n-]c(c(C)c4CC)=CC1=N2)C(CCC(=O)[O-])C3C.[Cu+2].[Na+].[Na+].[Na+]` (stereo unspecified), the Potency result in assay [1], in [2], in assay [4], in assay [5], in assay [6] and in [7] was “inactive” in each case. Also, in [9], the Potency result was “inactive”. In addition, the Potency in assay [3] was 23.7 µM (active).

Consider `COc1cc(/C=C/C(=O)N2CCN(CC(=O)N3CCCC3)CC2)cc(OC)c1OC`, for which the Potency entry in [1], in assay [2], in assay [3], in assay [4], in assay [8] and in [5] was “inactive” throughout. The Potency result in assay [6], in assay [7] and in [9] was “inactive” throughout.

In the case of `CC(=O)Nc1c(I)c(C(=O)N[C@H]2C(O)O[C@H](CO)[C@@H](O)[C@@H]2O)c(I)c(N(C)C(C)=O)c1I` (stereo partly specified), the Potency result in assay [1], in assay [2], in assay [3], in assay [4], in [5] and in assay [6] was “inactive” each time. In addition, the Potency entry in assay [7] and in assay [9] was “inactive” throughout.

On to `CC(CN1c2ccccc2Sc2cccnc21)N(C)C` (stereo unspecified), for which the Potency result in assay [1], in assay [2], in [3], in assay [4], in [5] and in assay [6] was “inactive” throughout. Further, the Potency result in [7] and in [9] was “inactive” in each case.

Consider `CCC(C)[C@H]1O[C@]2(C=C[C@@H]1C)C[C@@H]1C[C@@H](C/C=C(\C)[C@@H](O[C@H]3C[C@H](OC)[C@@H](O[C@H]4C[C@H](OC)[C@H](NC(C)=O)[C@H](C)O4)[C@H](C)O3)[C@@H](C)/C=C/C=C3\CO[C@@H]4[C@H](O)C(C)=C[C@@H](C(=O)O1)[C@]34O)O2` (stereo partly specified), for which the Potency entry in [1], in assay [4], in assay [5], in assay [6], in [7] and in assay [9] was “inactive” throughout. Also, the Potency is 2.98 µM (active) and 11.9 µM (active) in [2]; 6.68 µM (active) and 10.6 µM (active) in assay [3]; 3.76 µM (active) and 11.9 µM (active) in assay [8].

Consider `CCCCCCCCCCCC(=O)OC[C@@H](O)C1OC[C@H](O)[C@H]1O` (stereo partly specified), for which the Potency entry in [1], in [2], in [3], in assay [4], in [8] and in assay [5] was “inactive” throughout. Further, the Potency entry in [6], in assay [7] and in assay [9] was “inactive” each time.

For the compound `CCN(CC)CCOc1ccc2nc(N(C)C)sc2c1`, the Potency result in [1], in [2], in assay [3], in [4], in assay [5] and in assay [6] was “inactive” each time. Besides, in [7], the Potency result is “inactive”.

Turning to `CCNC(=O)[C@@H]1CCCN1C(=O)[C@H](CCCN=C(N)N)NC(=O)[C@H](CC(C)C)NC(=O)[C@@H](Cc1c[nH]c2ccccc12)NC(=O)[C@H](Cc1ccc(O)cc1)NC(=O)[C@H](CO)NC(=O)[C@H](Cc1c[nH]c2ccccc12)NC(=O)[C@H](Cc1cnc[nH]1)NC(=O)[C@@H]1CCC(=O)N1`, the Potency entry in assay [1], in assay [5], in assay [6], in assay [7] and in [9] was “inactive” in each case. The Potency was 8.41 µM (active) in assay [2], 8.41 µM (active) in assay [3], 29.8 µM (active) in [4] and 27.8 µM (active) in assay [8].

As for `CCOc1ccc(N=Nc2ccc(N)cc2N)cc1`, the Potency was 0.168 µM (active) in assay [1], 2.37 µM (active) in assay [3], 11.9 µM (active) in assay [4] and 1.68 µM (active) in assay [8]. Besides, the Potency entry in assay [2], in assay [5], in [6], in assay [7] and in [9] was “inactive” each time.

In the case of `O=S(=O)(O)CCCS(=O)(=O)O`, the Potency result in assay [1], in assay [2], in assay [3], in assay [4], in assay [5] and in [6] was “inactive” each time. The Potency entry in assay [7] and in assay [9] was “inactive” in each case.

As to `C[C@H]1C[C@@H]2[C@H]([C@@H](O)C[C@@]3(C)[C@H]2CC[C@]3(O)C(=O)COC(=O)CCC(=O)O)[C@@]2(C)C=CC(=O)C=C12`, the Potency entry in assay [1], in assay [2], in assay [3], in [4], in assay [5] and in assay [6] was “inactive” throughout. Moreover, the Potency result in assay [7] and in [9] was “inactive” in each case.

Take `CN1CCc2c(c3ccccc3n2Cc2ccccc2)C1`: the Potency entry in assay [1], in [2], in assay [3], in assay [4], in [5] and in assay [6] was “inactive” throughout. Moreover, the Potency entry in assay [7] and in [9] was “inactive” in each case.

For `CN1CCC(CN2c3ccccc3Sc3ccccc32)C1` (stereo unspecified), the Potency result in [1], in assay [2], in assay [3], in assay [4], in [5] and in [6] was “inactive” throughout. Besides, the Potency entry in assay [7] and in [9] was “inactive” in each case.

The record behind these values is PubChem BioAssay (Tox21).
